PubChem BioAssay
The source made the active and inactive calls.

Columns and labels:
Albumin (Bos taurus) = Albumin (Bos taurus) (UniProt P02769); test: compounds binding labelled BSA control protein – biochemical, small-molecule microarray, Alexa647 label, 635/667 nm fluorescence, artefact control for SMM control protein annotation, profiling panel (AID 1118); details: BSA-A647 binding, fluorescence 635 nm, higher = more signal;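 note: score merges 667 nm emission intensity and signal-to-noise per printed compound spot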
[1] = probe aXIP binding to arrayed compounds – biochemical, NeuroSMM set, 635/667 nm fluorescence, primary screen (AID 1119); details: small-molecule microarray, higher = more signal, called active from +8 up or from −8 down;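 note: probe is the protein aXip251-270 applied at 1 µg/mL to compound-printed slides; binding of probe to printed compounds measured as 667 nm fluorescence plus signal to noise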
[2] = probe aNOTCH3 binding on compound microarray – biochemical, small-molecule microarray, 635/667 nm fluorescence, primary screen (AID 1120); details: higher = more signal;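 note: probe is a biotin-tagged antibody raised against NOTCH3 rather than NOTCH3 protein; score merges spot fluorescence near 667 nm with spot signal to noise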
[3] = probe aNOTCH2 binding on compound microarray – biochemical, small-molecule microarray, 635/667 nm fluorescence, primary screen (AID 1121); details: higher = more signal;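 note: score merges feature fluorescence read at 667 nm with its signal to noise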
[4] = molecular target: Carbonic anhydrase 2 (Homo sapiens) (UniProt P00918); test: compounds binding carbonic anhydrase 2 – biochemical, small-molecule microarray, Alexa647-labelled CAII, profiling panel (AID 1122); details: CAII-A647 binding fluorescence, higher = more signal
[5] = COS7 lysate on small-molecule microarray, probe aHis, 635 nm (AID 1123); details: COS7 cell lysate, fluorescence, higher = more signal;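 note: z-score combines 667nm fluorescence intensity with signal-to-noise per printed compound spot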
[6] = probe aLAP1 signal on lysate-treated microarray – cell lysate, small-molecule microarray, COS7 lysate, primary screen (AID 1124); details: probe aLAP1, fluorescence, higher = more signal;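 note: lysate comes from COS7 cells expressing LAP1 and is applied at 0.3 µg/mL; score merges spot fluorescence near 667 nm with signal-to-noise over triplicate slides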
Sam68 (KHDRBS1) = test: compounds binding KHDRBS1 protein – biochemical, small-molecule microarray, 635 nm fluorescence, primary screen (AID 1125); details: higher = more signal;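 note: score merges 667 nm channel intensity with signal to noise over triplicate slides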
[7] = system: Chordin-like protein 2 (CHRDL2); test: compounds binding chordin-like 2 – biochemical, small-molecule microarray, 635 nm fluorescence, primary screen (AID 1126); details: fluorescence 635 nm, higher = more signal;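 note: printed compound slides probed with Chrdl2 protein at 4 µg/mL for 1 h at 4 C; score merges 667 nm emission intensity with signal to noise over three replicate slides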
[8] = molecular target: Concanavalin-A (Canavalia ensiformis) (UniProt P02866); test: compounds binding concanavalin A lectin – biochemical, small-molecule microarray, Alexa647 label, 635 nm, artefact control for SMM control protein annotation, primary screen (AID 1127); details: ConA-A647 binding fluorescence, higher = more signal;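 note: z combines 667 nm emission intensity with signal-to-noise across three replicate slides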
[9] = compounds binding Alexa647 anti-His antibody – biochemical, small-molecule microarray, 635 nm fluorescence, artefact control for SMM control protein annotation, primary screen (AID 1128); details: higher = more signal;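 note: score merges feature fluorescence with signal-to-noise for each printed compound spot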
[10] = system: Human papillomavirus type 1a E7 protein (residues 1-88); test: HPV1a E7 small-molecule binders, primary screen, biochemical, small-molecule microarray, residues 1-88, 635 nm (AID 1129); details: small-molecule microarray binding, fluorescence 635 nm; higher = more signal
[11] = molecular target: Focal adhesion kinase 1 (Homo sapiens) (UniProt Q05397); test: PTK2 protein binding on printed compound slides – biochemical, small-molecule microarray, 635/667 nm fluorescence, BSA, DTT, primary screen (AID 1130); details: 635 nm fluorescence, higher = more signal;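 note: composite of spot emission at 667 nm and signal to noise over triplicate slides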
[12] = system: Fibrinogen (Alexa647-labelled); test: Alexa647-fibrinogen binding to printed small molecules – biochemical, small-molecule microarray, 635/667 nm fluorescence, artefact control for SMM control-protein annotation, profiling panel (AID 1131); details: fibrinogen-A647 binding fluorescence, higher = more signal;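 note: z-score merges 667 nm fluorescence with per-spot signal-to-noise over triplicate slides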
[13] = molecular target: Follistatin (Homo sapiens) (UniProt P19883); test: FST protein binding to printed compounds – biochemical, small-molecule microarray, 635/667 nm fluorescence, primary screen (AID 1132); details: 635 nm fluorescence, higher = more signal
[14] = molecular target: Fibroblast growth factor 2 (Homo sapiens) (UniProt P09038); test: basic fibroblast growth factor binding to printed compounds – biochemical, small-molecule microarray, 635/667 nm fluorescence, primary screen (AID 1133); details: FGF2, fluorescence 635/667, higher = more signal
[15] = JC-1 mitochondrial potential readout, lung cancer cells – cell-based, A549, JC-1 fluorescence, basal, 24 h, 100 nL, profiling panel (AID 1138); details: higher = more signal;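 note: A549 lung adenocarcinoma cells under basal conditions with no added stimulus; test concentration not given here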
Lefty1 = Lefty1 protein binding to printed compounds – biochemical, small-molecule microarray, 635/667 nm fluorescence, primary screen (AID 1139); details: fluorescence 635/667, higher = more signal
[16] = system: wheat germ agglutinin (Triticum aestivum), Alexa647-labelled; test: Alexa647-WGA lectin binding to printed small molecules – biochemical, small-molecule microarray, 635/667 nm fluorescence, artefact control for SMM control-protein annotation, profiling panel (AID 1140); details: WGA-A647 binding, 635 nm fluorescence, higher = more signal;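 note: score merges 667 nm feature emission with signal to noise over triplicate slides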
[17] = molecular target: Luciferin 4-monooxygenase (Photinus pyralis) (UniProt P08659); test: inhibition of purified Photinus pyralis luciferase – biochemical, luminescence, purified enzyme, 2006 set, primary screen (AID 1141); details: purified firefly luciferase, SteadyGlo luminescence, 30 min; higher = more signal, called active from +8 up or from −8 down;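 note: cell-free assay with purified firefly luciferase at 100 ng per well in PBS; test concentration not given here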
Sequence of Luciferin 4-monooxygenase (Photinus pyralis) (P08659 whole entry, looked up): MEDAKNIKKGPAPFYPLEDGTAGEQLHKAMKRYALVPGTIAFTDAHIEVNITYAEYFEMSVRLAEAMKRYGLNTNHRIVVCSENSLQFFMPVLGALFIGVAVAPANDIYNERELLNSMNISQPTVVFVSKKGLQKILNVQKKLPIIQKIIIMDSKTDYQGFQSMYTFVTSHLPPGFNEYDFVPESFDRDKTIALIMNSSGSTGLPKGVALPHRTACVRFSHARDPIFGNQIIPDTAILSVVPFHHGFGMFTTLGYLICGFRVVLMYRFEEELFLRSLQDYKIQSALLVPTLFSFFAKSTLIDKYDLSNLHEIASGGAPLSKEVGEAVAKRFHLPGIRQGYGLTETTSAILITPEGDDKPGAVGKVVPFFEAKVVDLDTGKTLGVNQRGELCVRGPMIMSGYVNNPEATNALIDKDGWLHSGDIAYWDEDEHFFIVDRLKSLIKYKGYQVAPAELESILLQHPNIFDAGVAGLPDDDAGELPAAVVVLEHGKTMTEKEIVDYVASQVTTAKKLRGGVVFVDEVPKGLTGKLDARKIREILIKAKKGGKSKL

Sequence of Albumin (Bos taurus) (P02769 whole entry, looked up): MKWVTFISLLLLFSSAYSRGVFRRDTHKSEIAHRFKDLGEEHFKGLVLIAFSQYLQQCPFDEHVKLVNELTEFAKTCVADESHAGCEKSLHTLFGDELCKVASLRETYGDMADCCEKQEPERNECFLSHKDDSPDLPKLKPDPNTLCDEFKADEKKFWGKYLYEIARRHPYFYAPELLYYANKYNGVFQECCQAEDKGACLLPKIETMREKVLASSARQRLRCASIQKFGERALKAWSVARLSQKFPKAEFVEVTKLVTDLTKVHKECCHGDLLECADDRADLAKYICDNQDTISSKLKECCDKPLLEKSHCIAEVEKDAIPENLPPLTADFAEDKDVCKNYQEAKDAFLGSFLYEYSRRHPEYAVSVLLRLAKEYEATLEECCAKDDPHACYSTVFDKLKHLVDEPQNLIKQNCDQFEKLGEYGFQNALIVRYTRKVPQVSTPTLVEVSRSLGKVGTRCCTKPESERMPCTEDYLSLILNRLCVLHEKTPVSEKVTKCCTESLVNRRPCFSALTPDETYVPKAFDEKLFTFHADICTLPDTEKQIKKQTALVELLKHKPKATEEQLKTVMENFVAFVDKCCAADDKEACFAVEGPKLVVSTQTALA
Sequence of Concanavalin-A (Canavalia ensiformis) (P02866 whole entry, looked up): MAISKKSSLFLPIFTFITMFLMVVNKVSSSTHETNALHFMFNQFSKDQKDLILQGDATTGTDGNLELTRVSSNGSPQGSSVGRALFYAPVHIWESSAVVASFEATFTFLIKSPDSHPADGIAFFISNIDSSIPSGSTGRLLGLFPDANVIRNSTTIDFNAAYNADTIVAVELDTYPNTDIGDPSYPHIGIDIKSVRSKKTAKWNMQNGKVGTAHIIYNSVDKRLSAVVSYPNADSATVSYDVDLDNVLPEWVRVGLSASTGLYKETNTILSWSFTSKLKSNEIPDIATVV
Sequence of Focal adhesion kinase 1 (Homo sapiens) (Q05397 whole entry, looked up): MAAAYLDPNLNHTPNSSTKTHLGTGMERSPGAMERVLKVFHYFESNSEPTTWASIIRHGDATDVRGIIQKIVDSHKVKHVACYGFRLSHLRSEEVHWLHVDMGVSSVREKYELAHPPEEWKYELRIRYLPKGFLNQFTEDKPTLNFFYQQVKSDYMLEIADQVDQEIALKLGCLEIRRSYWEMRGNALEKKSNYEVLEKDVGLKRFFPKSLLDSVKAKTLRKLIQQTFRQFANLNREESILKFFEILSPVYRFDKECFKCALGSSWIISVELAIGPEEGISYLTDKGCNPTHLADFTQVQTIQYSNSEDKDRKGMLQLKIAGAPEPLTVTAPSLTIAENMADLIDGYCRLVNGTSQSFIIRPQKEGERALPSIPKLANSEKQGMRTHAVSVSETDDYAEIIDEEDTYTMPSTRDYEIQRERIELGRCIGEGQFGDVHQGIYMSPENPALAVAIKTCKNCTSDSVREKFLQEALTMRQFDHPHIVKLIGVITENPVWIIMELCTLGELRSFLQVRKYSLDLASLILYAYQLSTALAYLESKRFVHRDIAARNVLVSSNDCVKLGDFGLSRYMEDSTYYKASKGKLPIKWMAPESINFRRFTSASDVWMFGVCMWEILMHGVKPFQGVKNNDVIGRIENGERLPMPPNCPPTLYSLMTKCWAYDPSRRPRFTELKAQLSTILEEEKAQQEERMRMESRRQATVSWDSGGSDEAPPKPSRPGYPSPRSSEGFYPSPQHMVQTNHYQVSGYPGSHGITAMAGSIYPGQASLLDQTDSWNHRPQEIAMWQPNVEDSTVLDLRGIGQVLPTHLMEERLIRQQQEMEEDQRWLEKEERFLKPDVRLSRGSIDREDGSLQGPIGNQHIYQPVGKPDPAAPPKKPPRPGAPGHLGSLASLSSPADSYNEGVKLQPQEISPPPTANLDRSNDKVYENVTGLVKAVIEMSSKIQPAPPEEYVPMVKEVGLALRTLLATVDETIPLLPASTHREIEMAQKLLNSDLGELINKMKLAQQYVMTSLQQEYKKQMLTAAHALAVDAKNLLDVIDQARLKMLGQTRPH
Sequence of Fibroblast growth factor 2 (Homo sapiens) (P09038 whole entry, looked up): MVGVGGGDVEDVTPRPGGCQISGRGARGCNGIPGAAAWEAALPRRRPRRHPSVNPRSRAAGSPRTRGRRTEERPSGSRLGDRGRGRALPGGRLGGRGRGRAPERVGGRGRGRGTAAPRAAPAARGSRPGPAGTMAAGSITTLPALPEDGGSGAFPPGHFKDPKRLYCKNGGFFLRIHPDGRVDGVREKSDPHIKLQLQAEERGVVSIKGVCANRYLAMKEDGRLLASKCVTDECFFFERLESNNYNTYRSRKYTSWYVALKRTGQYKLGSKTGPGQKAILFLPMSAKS
Sequence of Follistatin (Homo sapiens) (P19883 whole entry, looked up): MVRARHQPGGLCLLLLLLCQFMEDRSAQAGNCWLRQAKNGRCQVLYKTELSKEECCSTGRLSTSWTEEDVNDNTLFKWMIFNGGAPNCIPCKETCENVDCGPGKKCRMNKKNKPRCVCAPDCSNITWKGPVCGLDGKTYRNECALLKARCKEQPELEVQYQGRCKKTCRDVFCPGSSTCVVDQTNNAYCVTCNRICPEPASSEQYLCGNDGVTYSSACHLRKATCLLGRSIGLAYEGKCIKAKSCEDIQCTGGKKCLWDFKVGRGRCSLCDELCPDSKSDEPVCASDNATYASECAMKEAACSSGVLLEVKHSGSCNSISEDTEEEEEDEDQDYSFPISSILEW

Compound | composite z-score (Albumin (Bos taurus)) | composite Z-score [1] | composite z-score [2] | composite z-score [3] | composite z-score [4] | composite z-score [5] | composite z-score [6] | composite z-score (Sam68 (KHDRBS1)) | composite z-score [7] | composite z-score [8] | composite z-score [9] | composite z-score [10] | composite z-score [11] | composite z-score [12] | composite z-score [13] | composite z-score [14] | z-score [15] | composite z-score (Lefty1) | composite z-score [16] | z-score [17]
C[C@@H]1NC(=O)[C@@]23C(=O)N[C@@H](Cc4ccccc4)C2[C@H](C)[C@@]2(C)O[C@H]2C3/C=C/C/C=C\CNC(=O)[C@@H]2CCCN2C1=O (stereo not given in full) | -0.397 | -0.433 (inactive) | -0.078 | -0.139 | 0.742 | -0.0175 | -0.11 | -1 | 0.18 | -0.327 | 0.104 | -0.715 | -0.178 | -1.12 | 0.148 | -0.197 | 0.0238 | 0.0216 | -0.628 | 0.0545 (inactive)
CC(CO)N1C(=O)[C@@H]2[C@H]3C(=O)OCC=C[C@H]3OC23C=CCN(CCN2CCOCC2)C(=O)[C@@H]13 (stereo not given in full) | 0.138 | -0.0888 (inactive) | -0.152 | -0.117 | 0.302 | -1.05 | -0.586 | -0.0161 | -0.235 | -0.22 | 1.01 | -0.549 | -0.568 | -1.3 | 0.207 | -0.443 | 0.659 | 0.27 | 0.11 | -0.531 (inactive)
COCCOC(=O)N1C(=O)[C@@]2(c3cc(C#CC4=CCCCC4)ccc31)[C@H](c1ccccc1OCCO)N1[C@H](c3ccccc3)[C@H](c3ccccc3)OC(=O)[C@H]1[C@@H]2C(=O)Nc1nc2ccccc2s1 | 0.526 | -0.243 (inactive) | 0.158 | -0.0047 | 0.236 | 1.06 | -0.375 | 1.32 | 0.454 | 1.15 | 1.16 | 0.96 | 0.96 | 0.868 | 1.19 | 0.731 | -2.14 | 1.09 | 0.754 | -2.08 (inactive)
COC(=O)[C@@]1(Cc2ccccc2)[C@H]2c3cc(C(=O)N(C)C)n(CCN4CNCC4=O)c3C[C@H]2CN1C(=O)c1ccccc1 | 0.984 | 0.0052 (inactive) | 0.571 | 0.37 | 0.826 | -0.325 | 1.26 | -0.764 | -1.16 | -1.42 | 3.19 | 0.644 | -0.619 | -1.2 | -0.64 | -0.8 | 0.697 | -2.13 | 1.45 | 0.394 (inactive)
C=CCC(OC(C)=O)[C@@H]1[C@@H](N(Cc2cccc3ccccc23)C(=O)c2cccc3ccccc23)c2cc(OCCCO)ccc2N1C(=O)c1ccc(-c2ccccc2)cc1 (stereo not given in full) | -0.0704 | -0.0014 (inactive) | 0.122 | -0.143 | 0.115 | 0.888 | -0.35 | -0.159 | 0.25 | -0.132 | -0.123 | -0.14 | 0.0614 | 0.643 | 0.693 | 0.497 | -0.338 | 0.0548 | 0.0915 | 0.337 (inactive)
CC1=C[C@@]2(CO)C(=O)[C@]3(CO3)[C@@H]1[C@H]1[C@]2(C)C=C(CO)C(=O)[C@]12CO2 | -0.123 | 0.817 (inactive) | 0.112 | -0.0795 | 0.497 | -0.255 | -0.274 | 0.369 | 0.397 | 0.301 | 0.0455 | -0.0634 | 0.206 | -0.403 | 0.443 | 0.165 | 0.173 | 0.381 | 0.207 | 0.538 (inactive)
C=C(C)C1CCC(C(O)C2C=CC3C(=O)N(C)C(=O)C3N2N2CCCCC2)CC1 (stereo not given) | 0.735 | 0.172 (inactive) | 0.223 | 0.0598 | 0.514 | 2.03 | 0.386 | 1.29 | 1.24 | 1.12 | 1.17 | 1.24 | 0.525 | 0.884 | 1.21 | 0.286 | 0.32 | 0.962 | 1 | 0.344 (inactive)
CN(C)CCCNC(=O)[C@@]1(c2ccc([N+](=O)[O-])cc2)CC(=O)N(CC23CC4CC(CC(C4)C2)C3)[C@@H]1c1ccc(CO)cc1I | 0.685 | -0.729 (inactive) | 0.095 | -0.0877 | 0.511 | 2.86 | 0.457 | 1.28 | 0.731 | 1.14 | 1.46 | 1.21 | -0.0381 | 0.846 | 1.35 | 1.34 | -2.32 | 1.5 | 0.674 | -1.46 (inactive)
C=CCNC(=O)[C@@H]1[C@H]2C(=O)O[C@H](c3ccccc3)[C@H](c3ccccc3)N2[C@H](c2ccc(O)cc2)[C@@]12C(=O)N(C(=O)OCCOC)c1ccc(C#CC3(O)CCCCCC3)cc12 | -0.632 | -0.245 (inactive) | -0.416 | -0.153 | -0.742 | -0.642 | -0.547 | -0.669 | -2.57 | -0.533 | -0.461 | -1.32 | -0.365 | -2.02 | -1.01 | -1.93 | 0.426 | -0.624 | -0.556 | 0.779 (inactive)
C=CCC(OC(C)=O)[C@@H]1[C@@H](N(Cc2cc3ccccc3o2)C(=O)c2ccc(C)cc2)c2cc(OCCCO)ccc2N1C(=O)Cc1ccc(OC)cc1 (stereo not given in full) | -0.204 | 0.264 (inactive) | -0.176 | -0.0811 | -0.119 | 0.59 | 0.128 | 0.0262 | 0.172 | 0.217 | 0.0464 | -0.454 | 0.0903 | 0.0839 | 0.924 | 0.158 | 1.33 | -0.0083 | 0.273 | -1.37 (inactive)
